Laboratory results reported in PubChem BioAssay (NCI).
“And” between values parts separate entries of the source, which are not always exact repeats. Equal entries are not always repeated. Compounds without any hit were thinned out: in the full panel of roughly 79,000, 15% have a hit. A structure can be active in one record and inactive in another. The source made the active and inactive calls. No stated cut-off is given here; in the data, active means growth inhibition above about 70%; inactive means the rest.

Columns and labels:
[1] = NCI Yeast Anticancer Drug Screen. Data for the rad50 strain (AID 155);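 further: 0% = growth of vehicle-only cultures of the same strain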; conditions: S. cerevisiae rad50 strain growth inhibition, stronger effect = higher value
In short: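 Readout: growth inhibition relative to vehicle-treated cultures. Compound exposure was carried out in a genetically defined yeast strain deficient in DNA damage repair.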

[2] = NCI Yeast Anticancer Drug Screen. Data for the mec2-1 strain (AID 157); conditions: S. cerevisiae mec2-1 strain, stronger effect = higher value
In short: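 Strain: mec2-1 (DNA repair/cell cycle alteration). Compound exposure, then growth measured; inhibition expressed relative to vehicle.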

[3] = NCI Yeast Anticancer Drug Screen. Data for the sgs1 mgt1 strain (AID 161);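 further: 0% = growth of cultures given vehicle only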; conditions: S. cerevisiae sgs1 mgt1 strain, stronger effect = higher value
In short: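 Genetically altered yeast, compound exposure, growth inhibition relative to vehicle.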

[4] = NCI Yeast Anticancer Drug Screen. Data for the cln2 rad14 strain (AID 165);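 further: 0% = growth equal to vehicle treated cultures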; conditions: S. cerevisiae cln2 rad14 strain, stronger effect = higher value
In short: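 Compounds are applied to the cln2 rad14 yeast strain, and growth is then compared with that of vehicle-treated cultures to give inhibition.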

[5] = NCI Yeast Anticancer Drug Screen. Data for the bub3 strain (AID 167); conditions: S. cerevisiae bub3 mutant strain, stronger effect = higher value
In short: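 Readout: yeast growth inhibition, expressed relative to vehicle-only wells. The test organism is a mutant strain from a panel with lesions in DNA repair or checkpoint genes.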

[6] = NCI Yeast Anticancer Drug Screen. Data for the mlh1 rad18 strain (AID 175); conditions: S. cerevisiae mlh1 rad18 strain growth inhibition, stronger effect = higher value
In short: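 Read-out is yeast growth inhibition, calculated against vehicle-only controls. The compound was applied to a strain engineered with DNA damage repair alterations.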

[7] = at 5.0 µM (retest, dose inferred, filed as 0.5)
[8] = at 50.0 µM (retest, dose inferred, filed as 5.0)

| Structure (SMILES) | growth inhibition [1, 7] | growth inhibition [1, 8] | growth inhibition ([1]; at 50.0 µM) | growth inhibition [2, 7] | growth inhibition [2, 8] | growth inhibition ([2]; at 50.0 µM) | growth inhibition [3, 7] | growth inhibition [3, 8] | growth inhibition ([3]; at 50.0 µM) | growth inhibition [4, 7] | growth inhibition [4, 8] | growth inhibition ([4]; at 50.0 µM) | growth inhibition [5, 7] | growth inhibition [5, 8] | growth inhibition ([5]; at 50.0 µM) | growth inhibition [6, 7] | growth inhibition [6, 8] | growth inhibition ([6]; at 50.0 µM) |
| --- | --- | --- | --- | --- | --- | --- | --- | --- | --- | --- | --- | --- | --- | --- | --- | --- | --- | --- |
| CC#C[P+](c1ccccc1)(c1ccccc1)c1ccccc1 | 98% (active) | 98% (active) | 91.2% (active) | 87% (active) | 87% (active) | 92.9% (active) | 90% (active) | 90% (active) | 92.8% (active) | 91% (active) | 91% (active) | 90.8% (active) | 86% (active) | 86% (active) | 90.2% (active) | 95% (active) | 95% (active) | 88.8% (active) |
| C1CC[CH]([Sn]([CH]2CCCCC2)[CH]2CCCCC2)CC1.C1CC[CH]([Sn]([CH]2CCCCC2)[CH]2CCCCC2)CC1 | 2% (inactive) | 34% (inactive) | 31.5% (inactive) | 0% (inactive) | 34% (inactive) | 63.3% (inactive) | 4% (inactive) | 17% (inactive) | 75.7% (active) | 3% (inactive) | -9% (inactive) | -30.2% (inactive) | 3% (inactive) | -2% (inactive) | 9.5% (inactive) | 0% (inactive) | 4% (inactive) | 87.9% (active) |
| CC[N-]c1nnnn1CC.[Au+].c1ccc([PH+](c2ccccc2)c2ccccc2)cc1 | 99% (active) | 98% (active) | 97.8% (active) | 99% (active) | 98% (active) | 98.4% (active) | 99% (active) | 98% (active) | 97.7% (active) | 97% (active) | 96% (active) | 97.2% (active) | 99% (active) | 98% (active) | 97.8% (active) | 99% (active) | 97% (active) | 97.2% (active) |
| Cc1ccc(C(=O)CCl)c(C)c1 | 11% (inactive) and 16% (inactive) | 99% (active) and 94% (active) | 96.4% (active) and 87.7% (active) | 23% (inactive) and 18% (inactive) | 99% (active) and 92% (active) | 98.2% (active) and 91.6% (active) | 25% (inactive) and 11% (inactive) | 99% (active) and 55% (inactive) | 94.7% (active) and 96.1% (active) | 15% (inactive) and 17% (inactive) | 97% (active) and 83% (active) | 87.3% (active) and 71.6% (active) | 8% (inactive) and 2% (inactive) | 99% (active) and 97% (active) | 91.8% (active) and 90.2% (active) | 28% (inactive) and 7% (inactive) | 99% (active) | 97.7% (active) and 97.1% (active) |
| CC1C(=O)OCC1(C)O (centres undefined) | 1% (inactive) | -2% (inactive) | -15.2% (inactive) | 1% (inactive) | 0% (inactive) | -11.7% (inactive) | -4% (inactive) | 0% (inactive) | -5.55% (inactive) | 1% (inactive) | 0% (inactive) | 0.75% (inactive) | 2% (inactive) | 2% (inactive) | 46% (inactive) | 4% (inactive) | 3% (inactive) | -21.6% (inactive) |
| CCCCCCCCCCCCN1CC1 | -26% (inactive) | 26% (inactive) | 91% (active) | -38% (inactive) | -7% (inactive) | 68% (inactive) | -10% (inactive) | 47% (inactive) | 58.5% (inactive) | -23% (inactive) | -2% (inactive) | 59.5% (inactive) | 1% (inactive) | 44% (inactive) | 82% (active) | -70% (inactive) | -17% (inactive) | 67.1% (inactive) |
| O=C1C=CC(=O)c2c(O)ccc(O)c21 | 99% (active) and 16% (inactive) | 17% (inactive) and 93% (active) | 89.1% (active) and 64% (inactive) | 99% (active) and -14% (inactive) | 14% (inactive) and 95% (active) | 91.5% (active) and 68.8% (inactive) | 97% (active) and -5% (inactive) | 19% (inactive) and 95% (active) | 91% (active) and 80.3% (active) | 98% (active) and 20% (inactive) | 16% (inactive) and 93% (active) | 88.8% (active) and 77.7% (active) | 99% (active) and 11% (inactive) | 80% (active) and 93% (active) | 89.6% (active) and 79.1% (active) | 99% (active) and -4% (inactive) | 21% (inactive) and 92% (active) | 88.4% (active) |
| CCC[CH2][Sn]1([CH2]CCC)[O]CC(CN2CCCC2)[O]1 (centres undefined) | 30% (inactive) | 96% (active) | 83.8% (active) | 28% (inactive) | 98% (active) | 87.3% (active) | 46% (inactive) | 97% (active) | 84.2% (active) | 26% (inactive) | 95% (active) | 82.3% (active) | 36% (inactive) | 97% (active) | 86.9% (active) | 48% (inactive) | 97% (active) | 82.2% (active) |
| O=C1CN2C(Cl)(Cl)C2(c2ccccc2)c2cc(Cl)ccc2N1CC1CC1 (centres undefined) | 54% (inactive) | 93% (active) | 90.3% (active) | 29% (inactive) | 93% (active) | 91.3% (active) | 27% (inactive) | 94% (active) | 92.7% (active) | 18% (inactive) | 91% (active) | 88.3% (active) | 39% (inactive) | 93% (active) | 68.2% (inactive) | 65% (inactive) | 92% (active) | 87.3% (active) |
| CC(C)O.CC(C)O.OCCN(CCO)CCO.OCCN(CCO)CCO.[Ti+2] | 19% (inactive) | 36% (inactive) | 60% (inactive) | 44% (inactive) | 96% (active) | 31.6% (inactive) | 11% (inactive) | 20% (inactive) | 52.9% (inactive) | 34% (inactive) | 70% (active) | 4.3% (inactive) | 99% (active) | 99% (active) | 39.2% (inactive) | 22% (inactive) | 39% (inactive) | 44.2% (inactive) |
| C[n+]1c(/C=C/c2ccc(O)c(O)c2)[se]c2ccccc21 | 12% (inactive) | 72% (active) | 77.7% (active) | 3% (inactive) | 80% (active) | 70.6% (active) | 48% (inactive) | 81% (active) | 82.7% (active) | 19% (inactive) | 53% (inactive) | 66.9% (inactive) | -3% (inactive) | 61% (inactive) | 56.1% (inactive) | 18% (inactive) | 80% (active) | 77% (active) |
| O=[N+]([O-])C(Br)CO (centres undefined) | 2% (inactive) | 91% (active) | 76% (active) | 2% (inactive) | 99% (active) | 89% (active) | 3% (inactive) | 94% (active) | 79% (active) | 9% (inactive) | 95% (active) | 84.8% (active) | 7% (inactive) | 99% (active) | 94% (active) | 4% (inactive) | 97% (active) | 88.1% (active) |
| Brc1ccc(N2C[N+](c3ccc(Br)cc3)=NC(c3ccccc3)=N2)cc1 | 23% (inactive) | 94% (active) | 97.5% (active) and 18.3% (inactive) | -2% (inactive) | 96% (active) | 97.8% (active) and -1.3% (inactive) | 6% (inactive) | 92% (active) | 98.5% (active) and 10.9% (inactive) | 16% (inactive) | 98% (active) | 98.5% (active) and 10.1% (inactive) | 2% (inactive) | 99% (active) | 98.5% (active) and -3.05% (inactive) | 9% (inactive) | 97% (active) | 98.3% (active) and 13.1% (inactive) |
| CC(=O)OCC12CCC(C)=CC1OC1C3(O)N=C(C)OC3C2(C)C12CO2 (centres undefined) | 35% (inactive) | 78% (active) | 32.2% (inactive) | 28% (inactive) | 55% (inactive) | 69% (inactive) | 46% (inactive) | 76% (active) | 41% (inactive) | 38% (inactive) | 64% (inactive) | 56.3% (inactive) | 18% (inactive) | 69% (inactive) | 41.9% (inactive) | 46% (inactive) | 75% (active) | 18.4% (inactive) |
| CCn1c(O)c(C(=O)NC(C)c2ccc([N+](=O)[O-])cc2)c(=O)n(CC)c1=S (centres undefined) | 31% (inactive) | 91% (active) | 86.5% (active) | 33% (inactive) | 96% (active) | 91.4% (active) | 24% (inactive) | 83% (active) | 90.6% (active) | 17% (inactive) | 46% (inactive) | 88.8% (active) | 9% (inactive) | 78% (active) | 89.3% (active) | 35% (inactive) | 92% (active) | 87% (active) |
| N#CC(C#N)=Cc1ccc([N+](=O)[O-])s1 | -83% (inactive) | 98% (active) | 99.6% (active) | -45% (inactive) | 99% (active) | 99.6% (active) | -42% (inactive) | 98% (active) | 99.2% (active) | -53% (inactive) | 98% (active) | 98.5% (active) | -66% (inactive) | 98% (active) | 99.3% (active) | -83% (inactive) | 97% (active) | 99.2% (active) |
| CCC[CH2][Sn]([Cl])([CH2]C)[O][Sn]([Cl])([CH2]C)[CH2]CCC (centres undefined) | 88% (active) | 98% (active) | 83.5% (active) | 96% (active) | 99% (active) | 88.2% (active) | 81% (active) | 97% (active) | 89.6% (active) | 84% (active) | 97% (active) | 91.2% (active) | 84% (active) | 97% (active) | 89.2% (active) | 95% (active) | 98% (active) | 90.2% (active) |
| COc1cc(C2c3cc4c(cc3[C@@H](Nc3ccc(F)cc3)C3COC(=O)[C@H]23)OCO4)cc(OC)c1O (some centres undefined) | 96% (active) | 96% (active) | 85.3% (active) | 97% (active) | 98% (active) | 91.2% (active) | 94% (active) | 99% (active) | 88.9% (active) | 41% (inactive) | 99% (active) | 87.8% (active) | 99% (active) | 99% (active) | 88.6% (active) | 95% (active) | 95% (active) | 88.1% (active) |
